# Measurements: PubChem BioAssay (NCI)
# This is part of a sample that, as a whole, favours compounds with a hit. Of some 83,000 tested, about 20% had one in any assay.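 Each cell line was grown in a 96-well plate and treated with one concentration of compound for 48 hours. Values below 10 were considered active.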 Unmarked numbers belong to inactive results. Calls of active or inactive are those of the source.
# System: HL-60(TB) leukemia
# Test: NCI-60 one-dose screen, 48 h (100 = growth as untreated, 0 = no growth, -100 = all killed)
# Details: 10 µM unless noted
row,Structure (SMILES),growth
1,CN(C)CCCNC(=O)c1cncnc1Nc1ccc2c(ccn2Cc2cccc(F)c2)c1,93.3%
2,Nc1ccc(-n2c(=O)oc3ccc(Cl)cc3c2=O)c(Cl)c1,-42.8% (active)
3,CC(C)CCCC(=O)O,109%
4,CCCCNCCCN(CCCC)CCCNCCCC,98.5%
5,O=C1C=C(O)C(=O)C=C1O,91.2%
6,CCN=C1C=CC(=C(c2ccc(N)cc2)c2ccc(N(CC)CC)c(C)c2)C=C1,-11% (active)
7,Cc1cc(Cl)nc(Nc2ccccc2)n1,78.1%
8,NCCOc1ncccc1/C=C1\c2ccccc2-c2ccc(F)cc21,-38.6% (active)
9,CC(C)(C)c1cc(O)c(O)c(C(C)(C)C)c1,4.04% (active)
10,CCCCN(CC)CC(CC)Nc1cc(OC)cc2cccnc12 (stereo not given),126%
11,COc1ccccc1-n1c(-c2ccc(O)cc2C)cn2c3c(=O)[nH]c(=O)n(C)c3nc12,79.9%
12,COc1ccc2c(c1)sc1nc(-c3ccccc3)c(-c3cccc4ccccc34)n12,6.59% (active)
13,Cc1cc2c(cc1C)[n+](Cc1ccc3ccccc3c1)cn2Cc1ccc2ccccc2c1,-60% (active)
14,COc1ccc(/C=C/C(=O)c2cc3c(N)c(C(=O)Nc4ccccc4Cl)sc3nc2C)cc1,4.2% (active)
15,CCOC(=O)c1sc(NC(=O)COc2ccc(/C=C3\CCc4cc(OC)ccc4C3=O)cc2)nc1C,-57.4% (active)
16,C=C1C(=O)O[C@H]2[C@H]1CC/C(COC(=O)NCc1c[nH]c3ccc(F)cc13)=C\CC[C@@]1(C)O[C@@H]21,-32.4% (active)
17,CCCCNC1=C(OCC)C(=O)c2ccccc2C1=O,101%
18,CCN(CC)CC#CCOC(=O)[C@]1(C)CCC[C@]2(C)c3ccc(C(C)C)cc3CC[C@@H]12,63.6%
19,O=C(N/N=C/c1cc2ccccc2n2nnnc12)Nc1ccccc1,91.8%
20,COCCOc1cc2ncnc(N3CCN(c4ncc(S(=O)(=O)N5CCCCC5)cn4)CC3)c2cc1OCCOC,100%

row,Structure (SMILES),growth
1,O=c1cc(C(F)(F)F)[nH]c(=S)[nH]1,94.1%
2,COc1cc(NCCCN(CC(C)C)C2CCCC2)c2ncccc2c1,22.5%
3,[O-][n+]1c(Cl)cc(Cl)c2ccccc21,84.9%
4,COc1ccc2c(c1)nc(N)c1c3ccccc3cn21,67.1%
5,COc1cc(/C=N/NC(=O)c2cnn3c2NC(c2ccccc2)C3)cc(OC)c1OC (stereo not given),81.1%
6,NCCNc1nc(-c2ccccc2)nc2nc(-c3ccccc3)oc12,97.9%
7,CC1=CC(C)(C)NC(=S)N1c1ccc(S(=O)(=O)O)c2cccc(S(=O)(=O)O)c12,106%
8,COC(=O)c1c[n+]([O-])ccc1OC,106%
9,CNc1ccccc1C(=O)N/N=C/C=C/c1ccccc1,-32.6% (active)
10,COc1cc(-c2ccc(NC(=O)NC3CC3)c(OC)c2)ccc1NC(=O)NC1CC1,43.6%
11,COc1ccc2nc3cc(Cl)ccc3c(Nc3ccc(N(C)C)cc3)c2c1,90%
12,N#CCc1csc(Cc2ccccc2)n1,95.7%
13,COCCN1CCN(Cc2ccc(-c3n[nH]c4c3C(=O)c3c(NC(=O)NN5CCOCC5)cccc3-4)cc2)CC1,-36.9% (active)
14,O=[N+]([O-])c1ccc(-c2nc(N(CCO)CCO)c3ccccc3n2)o1,-11.1% (active)
15,C=C1C(=O)O[C@H]2[C@H]1CC/C(CNC(=O)C(C)c1ccc(CC(C)C)cc1)=C\CC[C@@]1(C)O[C@@H]21 (stereo not given in full),-24.4% (active)
16,Cc1ccccc1CC(N)C(=O)O (stereo not given),103%
17,COc1cc(/C=C2\C(=O)N(c3c(Cl)cccc3Cl)c3ccccc32)cc(OC)c1O,-6.44% (active)
18,Nc1n[nH]c2cccc(C#Cc3cccc(NC(=O)c4cc(N5CCOCC5)cc(C(F)(F)F)c4)c3)c12,10.6%
19,CC(=O)OCC1O[C@@H](OC(C)=O)[C@@H](NC(=O)NS(=O)(=O)c2ccccc2)C(OC(C)=O)[C@@H]1OC(C)=O (stereo not given in full),95.7%
20,CCN1C(=O)N(CC)C2C1NN=c1s/c(=C\c3ccc([N+](=O)[O-])cc3)c(=O)n12 (stereo not given),-37.9% (active)
